SENP7 block: SENP7 protease inhibition; Q9BQF6; recombinant SENP7, Z-RLRGG-aminoluciferin luminescence, 40 min; inhibition, % at 5 µM; hit rate 1.5% among 330,000; AID 434973;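 active = inhibition above about 50% at the single test dose, limit read from the data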;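 also: plate controls were DMSO with enzyme for no effect and no enzyme buffer wells for full effect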
Target sequence (Q9BQF6 706-1050 limits assumed): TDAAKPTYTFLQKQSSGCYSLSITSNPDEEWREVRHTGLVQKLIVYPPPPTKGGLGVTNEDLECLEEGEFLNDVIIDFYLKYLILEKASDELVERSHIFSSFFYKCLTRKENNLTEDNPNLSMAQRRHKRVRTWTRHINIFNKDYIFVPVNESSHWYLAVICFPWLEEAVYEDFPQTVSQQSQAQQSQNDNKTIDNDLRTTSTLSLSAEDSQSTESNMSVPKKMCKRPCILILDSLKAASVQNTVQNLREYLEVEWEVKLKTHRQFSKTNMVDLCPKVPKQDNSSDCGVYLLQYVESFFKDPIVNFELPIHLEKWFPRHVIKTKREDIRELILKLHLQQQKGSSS
SENP8 block-1: SENP8 (human) protease inhibition; Q96LD8; recombinant SENP8, Nedd8 substrate fluorescence; inhibition, % at 20 µM; hit rate 0.64% among 360,000; in the data active = inhibition mostly above about 40%, no sharp cut-off; inactive = mostly below about 27%
SENP8 block-2: blocks the human protease SENP8. Q96LD8. purified SENP8, Z-RLRGG-aminoluciferin cleavage, luminescence. inhibition, % at 10 µM. hit rate 1.2% among 330,000. AID 2540; in the data active = inhibition above about 50%
SENP6 block: inhibitors of human SENP6 protease; Q9GZR1; Recombinant SENP6 catalytic domain, aminoluciferin luminescence; inhibition, % at 10 µM; hit rate 1.8% among 330,000; AID 2599;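 active = inhibition above about 50% at the single tested dose, limit read from the data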;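 also: plate controls were DMSO wells with enzyme for no effect and DMSO wells lacking enzyme for full effect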
Platelet DG rel: modulates dense granule release in human platelets. human platelet-rich plasma, SFLLRN dense granule ATP release, luminescence. inhibition, %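 (compounds screened at 7.5 µM in platelet-rich plasma)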. hit rate 0.22% among 300,000. AID 1663;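 active = mean replicate score, as percent of positive control, at or above 50; inconclusive = mean below 50 but at least one replicate at or above 50; inactive = mean and every replicate below 50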
SENP8 conf: human SENP8 inhibition, confirmed; Recombinant SENP8, Z-RLRGG-aminoluciferin luminescence, 60 min; AID 488912; shares compounds with SENP7 block; hit rate 40% among 6,200; inhibition, % at 12.5 µM;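 active = mean inhibition across replicates above about 50%, limit read from the data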
SENP6 conf: confirmation of human SENP6 protease inhibitors; inhibition, % at 12.5 µM; recombinant SENP6, Z-RLRGG-aminoluciferin luminescence; AID 488915; hit rate 58% among 6,200; shares compounds with SENP7 block
SENP7 conf: human SENP7 inhibition, confirmed; shares compounds with SENP7 block; recombinant SENP7, Z-RLRGG-aminoluciferin luminescence, 40 min; inhibition, % at 12.5 µM; hit rate 69% among 6,200; AID 488917
Casp3 select: inhibits human caspase-3 in SENP selectivity test; shares compounds with SENP7 block; purified caspase-3, Z-DEVD-aminoluciferin luminescence, 60 min; inhibition, % at 12.5 µM; hit rate 60% among 6,200; AID 488918;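 active = mean inhibition above about 50%, limit read from the data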;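 also: plate controls were enzyme with DMSO for no effect and wells without caspase-3 for full effect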
Target sequence (P42574 28-227 limits assumed): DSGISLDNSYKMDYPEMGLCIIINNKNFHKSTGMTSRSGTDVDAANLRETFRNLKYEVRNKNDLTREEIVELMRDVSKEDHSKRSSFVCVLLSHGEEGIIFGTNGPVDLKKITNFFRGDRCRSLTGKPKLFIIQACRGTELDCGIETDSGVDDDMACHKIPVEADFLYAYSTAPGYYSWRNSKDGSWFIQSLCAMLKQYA
Luc interf: luminescence interference (SENP counter-screen) | shares compounds with SENP7 block | Pre-incubated SENP8/Z-RLRGG-aminoluciferin, luciferase luminescence interference | inhibition, % at 12.5 µM | hit rate 39% among 6,200 | AID 488919;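 active = mean inhibition above about 50% when retested at one dose, limit read from the data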;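 also: plate controls were DMSO wells with completed reaction for no effect and substrate without enzyme for full effect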
The depositor's hits bear a star. A selection: hits, their analogues and other compounds. The true share with any hit is near 2.4%.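 The calls were made as follows, unless noted: active = mean inhibition above about 50% in the one-dose retest (limit read from the data); inactive = the rest.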

What do the screens show for `CC1=CCC(COC(=O)Nc2ccccc2)CC1` (stereo not given)?
SENP7 block: 88.5*; SENP8 block-1: 6.4; SENP8 block-2: 79.7*; SENP6 block: 81.7*; Platelet DG rel: 14.2; SENP8 conf: 86.5*; SENP6 conf: 90.3*; SENP7 conf: 98.9*; Casp3 select: 75.4*; Luc interf: 81.4*

How did CCO/C(C)=N/Oc1cncnc1 do in these assays?
SENP8 block-1: 12.0

How did COc1ccc(C(CC(=O)c2ccc(O)cc2)S(=O)(=O)c2ccc(C)cc2)cc1 (stereo not given) do in these assays?
SENP7 block: 55.2*; SENP8 block-1: 4.8; SENP8 block-2: 27.6; SENP6 block: 49.7; Platelet DG rel: -5.3; SENP8 conf: 52.0*; SENP6 conf: 22.3; SENP7 conf: 69.3*; Casp3 select: 18.3; Luc interf: 58.3*

How did O=C(Nc1ccccc1)c1cc(-c2ccccc2Cl)no1 do in these assays?
SENP7 block: 85.3*; SENP8 block-1: 22.0; SENP8 block-2: 68.7*; SENP6 block: 88.0*; Platelet DG rel: 7.4; SENP8 conf: 80.7*; SENP6 conf: 81.0*; SENP7 conf: 95.4*; Casp3 select: 69.3*; Luc interf: 74.2*

What do the screens show for `CCC(C(=O)Nc1ccc([N+](=O)[O-])cn1)c1ccccc1` (stereo not given)?
SENP7 block: -0.4; SENP8 block-1: -9.4; SENP8 block-2: -4.9; SENP6 block: 5.8; Platelet DG rel: -7.0

Results for COc1ccc(Nc2nc(C)cc(C)n2)cc1Cl ?
SENP7 block: 66.6*; SENP8 block-1: 20.4; SENP8 block-2: 39.1; SENP6 block: 69.8*; Platelet DG rel: 19.3; SENP8 conf: 61.5*; SENP6 conf: 58.6*; SENP7 conf: 86.0*; Casp3 select: 67.8*; Luc interf: 65.3*

Results for S=C1Nc2ccccc2CS1 ?
SENP8 block-1: 18.7

How did COc1ccccc1CNC(=O)CCS(=O)(=O)c1ccc2c(c1)CCN2C(C)=O do in these assays?
SENP7 block: -3.2; SENP8 block-1: 7.5; SENP8 block-2: 3.2; SENP6 block: -0.1; Platelet DG rel: -37.0

What do the screens show for `Cc1ccn2cc(-c3ccc(NC(=O)c4ccco4)cc3)nc2c1`?
SENP7 block: 63.8*; SENP8 block-1: -50.8; SENP8 block-2: 48.3; SENP6 block: 75.5*; Platelet DG rel: 6.3; SENP8 conf: 54.8*; SENP6 conf: 52.9*; SENP7 conf: 86.2*; Casp3 select: 74.5*; Luc interf: 15.6

Results for CC(C)=NOC(=O)c1ccc(-c2ccccc2)cc1 ?
SENP7 block: 72.4*; SENP8 block-1: 28.6; SENP8 block-2: 57.9*; SENP6 block: 76.6*; Platelet DG rel: 15.5; SENP8 conf: 75.0*; SENP6 conf: 75.9*; SENP7 conf: 90.1*; Casp3 select: 71.0*; Luc interf: 67.3*

What do the screens show for `N#CCCN(CCCN1CCOCC1)CN1C(=O)c2ccccc2C1=O`?
SENP8 block-1: 9.6

What do the screens show for `Oc1ccccc1-c1cc(-c2ccccc2)no1`?
SENP7 block: 95.6*; SENP8 block-1: -43.8; SENP8 block-2: 85.9*; SENP6 block: 84.2*; Platelet DG rel: 22.7; SENP8 conf: 87.1*; SENP6 conf: 88.0*; SENP7 conf: 101.2*; Casp3 select: 83.9*; Luc interf: 64.5*

How did CCOc1ccc(N=Nc2c(=O)[nH]n3c(=O)cc(C)[nH]c23)cc1 do in these assays?
SENP7 block: 95.1*; SENP8 block-1: 38.1; SENP8 block-2: 92.0*; SENP6 block: 95.5*; Platelet DG rel: inconclusive; SENP8 conf: 96.6*; SENP6 conf: 97.6*; SENP7 conf: 101.7*; Casp3 select: 97.8*; Luc interf: 93.1*

What do the screens show for `Cc1occc1C(=O)Nc1cc(C(C)(C)C)on1`?
SENP7 block: 96.7*; SENP8 block-1: 20.6; SENP8 block-2: 93.5*; SENP6 block: 96.0*; Platelet DG rel: 56.1*; SENP8 conf: 93.2*; SENP6 conf: 95.0*; SENP7 conf: 101.5*; Casp3 select: 96.6*; Luc interf: 94.9*

Results for Cc1c(NC(=O)c2ccccc2N)cccc1C(=O)O ?
SENP7 block: 70.7*; SENP8 block-1: -99.8; SENP8 block-2: 46.4; SENP6 block: 56.0*; Platelet DG rel: -1.9; SENP8 conf: 73.6*; SENP6 conf: 67.5*; SENP7 conf: 89.0*; Casp3 select: 24.6; Luc interf: 38.8

How did c1cc2[nH]snc2c2nc(C3CC3)nc12 do in these assays?
SENP7 block: 28.0; SENP8 block-1: -100.0; SENP8 block-2: 29.1; SENP6 block: 55.0*; Platelet DG rel: 17.0; SENP8 conf: -4.0; SENP6 conf: -1.2; SENP7 conf: 3.0; Casp3 select: 35.4; Luc interf: 16.7

What do the screens show for `CCOC(=O)[C@]12CCCC=C1N(Cc1ccc(Cl)cc1Cl)C(=O)[C@H](CC(=O)NCc1cccc3ccccc13)C2`?
SENP8 block-1: 13.9

Results for O=S(=O)(Nc1ccc(N=Nc2ccc(O)c3ccccc23)cc1)c1ccccc1 ?
SENP7 block: -2.9; SENP8 block-1: 37.6; SENP8 block-2: -3.0; SENP6 block: 1.6; Platelet DG rel: 5.1

Results for COc1ccc(OCc2cn(CC(=O)c3ccc(O)cc3)nn2)cc1 ?
SENP8 block-1: 22.5

How did COc1ccc(-n2nc3cc(C)c(N)c(Br)c3n2)cc1 do in these assays?
SENP7 block: 43.8; SENP8 block-1: -482.0; SENP8 block-2: 40.2; SENP6 block: 62.9*; Platelet DG rel: 30.3; SENP8 conf: 11.6; SENP6 conf: 38.3; SENP7 conf: 53.2*; Casp3 select: 5.9; Luc interf: 6.6

How did O=[N+]([O-])c1cncc([N+](=O)[O-])c1Nc1cccc(O)c1 do in these assays?
SENP7 block: 11.4; SENP8 block-1: 22.9; SENP8 block-2: -2.9; SENP6 block: 7.7; Platelet DG rel: 2.0

What do the screens show for `O=C(/C=C\Nc1ccc2c(c1)OCO2)c1ccccn1`?
SENP7 block: 99.9*; SENP8 block-1: -298.6; SENP8 block-2: 96.0*; SENP6 block: 97.0*; Platelet DG rel: 58.3*; SENP8 conf: 81.4*; SENP6 conf: 97.2*; SENP7 conf: 99.0*; Casp3 select: 92.4*; Luc interf: 26.0

How did CCN(C(=S)Nc1cccnc1)c1ccccc1 do in these assays?
SENP7 block: 10.7; SENP8 block-1: 12.1; SENP8 block-2: -1.6; SENP6 block: 6.7; Platelet DG rel: 0.8

Source: PubChem (several laboratories)
